Measurements: PubChem BioAssay (NCI)
The panel holds about 83,000 compounds, 20% with a hit somewhere; the sample as a whole holds those more often.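 Testing used 96-well plates and a 48-hour single-concentration exposure. Example: -40 means 40% of the starting cells died.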 A number with no mark means an inactive call. Activity calls are given as the source filed them. How the source made its calls: active means growth percent below 10; inactive means the rest.

Assays:
Test in all cases: NCI-60 one-dose screen, 48 h (100 = growth as untreated, 0 = no growth, -100 = all killed)
HOP-92 NSCLC = conditions: 10 µM unless noted
NCI-H522 lung = conditions: 10 µM unless noted
MALME-3M melanoma = conditions: 10 µM unless noted
SNB-75 CNS = conditions: 10 µM unless noted
U251 CNS = conditions: 10 µM unless noted
SK-MEL-5 melanoma = conditions: 10 µM unless noted
SK-MEL-2 melanoma = conditions: 10 µM unless noted
EKVX NSCLC = conditions: 10 µM unless noted
TK-10 renal = conditions: 10 µM unless noted
ACHN renal = conditions: 10 µM unless noted
CCRF-CEM leukemia = conditions: 10 µM unless noted
SR leukemia = conditions: 10 µM
RPMI-8226 leukemia = conditions: 10 µM unless noted
IGROV1 ovarian = conditions: 10 µM
T-47D breast = conditions: 10 µM unless noted
MDA-MB-435 melanoma = conditions: 10 µM unless noted
HCT-116 colon = conditions: 10 µM unless noted
SNB-19 CNS = conditions: 10 µM unless noted
COLO 205 colon = conditions: 10 µM

Row | SMILES | growth (HOP-92 NSCLC) | growth (NCI-H522 lung) | growth (MALME-3M melanoma) | growth (SNB-75 CNS) | growth (U251 CNS) | growth (SK-MEL-5 melanoma) | growth (SK-MEL-2 melanoma) | growth (EKVX NSCLC) | growth (TK-10 renal) | growth (ACHN renal) | growth (CCRF-CEM leukemia) | growth (SR leukemia) | growth (RPMI-8226 leukemia) | growth (IGROV1 ovarian) | growth (T-47D breast) | growth (MDA-MB-435 melanoma) | growth (HCT-116 colon) | growth (SNB-19 CNS) [%] | growth (COLO 205 colon) [%]
1 | Nc1ncnc2c1c(C(=O)NO)cn2C1OC(CO)C(O)C1O (stereo not given) | -37% (active) | -51.1% (active) | -41.1% (active) | 4.46% (active) | 11.9% | -93% (active) | -18.7% (active) | 6.87% (active) | 6.25% (active) | -15.4% (active) | -17.6% (active) | -7.79% (active) | -21.7% (active) | -71.1% (active) | -11.1% (active) | -72% (active) | 7.69% (active) | – | –
2 | CO[C@@H]([CH2][Hg][S]C#N)[C@@H]([CH2][Hg][S]C#N)OC | 76.2% | 48.1% | 104% | 84.5% | – | 107% | 106% | 112% | 133% | – | 42.5% | 66.5% | 94.6% | 63.9% | 116% | 98.7% | -100% (active) | 100 | –
3 | CCOc1cc(/C=N\Nc2nnc(C)n2N)c(C)cc1N(CCCl)CCCl | -17.4% (active) | 15% | – | 24.1% | – | -47.3% (active) | 17.2% | – | 31% | 21.6% | 4.43% (active) | -12.6% (active) | -37.9% (active) | 12.3% | 12.6% | 7.67% (active) | 12% | – | –
4 | CC(CC(C#N)(c1ccccc1)c1ccccc1)N1CCOCC1 (stereo not given) | 83.5% | – | 120% | 104% | 99.2% | 102% | 101% | – | 105% | 102% | 99.5% | 84.3% | 103% | 102% | 90% | 118% | 106% | 92.2 | 101
5 | O=C(O)c1[nH]c(=O)[nH]c(=O)c1F | 106% | 88.9% | 113% | – | – | – | 110% | 121% | 78.6% | 77% | 78.4% | 91.7% | 73.7% | 95.1% | 104% | 74.7% | 79.3% | – | –
6 | COc1cc[c]([Hg][Cl])cc1 | 90.1% | -73.8% (active) | 47.3% | 50.5% | -26% (active) | – | 39.9% | 76.3% | 114% | 86.5% | -20.8% (active) | -10.3% (active) | 41.5% | 15.1% | – | – | 48.4% | 28.6 | –
7 | CC(C)(NC(=O)c1nn(CCCCCF)c2ccccc12)c1ccccc1 | 68.6% | 64.3% | 108% | 88.5% | 84.4% | – | – | 94.7% | 103% | – | 82.5% | 85.2% | 78.6% | 101% | 75.4% | 103% | 66.9% | – | –
8 | O=C(CCCN1CCC2(CC1)C(=O)NCN2c1ccc(F)cc1)c1ccc(F)cc1 | 102% | 87.5% | 94.7% | 92.4% | 102% | 104% | 84.9% | 135% | – | 108% | 96.9% | 99.2% | 101% | 71.9% | – | 109% | 88.6% | 95.6 | 124
9 | CCOC(=O)/C(C#N)=C/c1ccc(N(CCCl)CCCl)cc1 | 67.6% | – | 99.7% | 73.3% | 92% | 97.9% | 99.2% | – | 91.4% | – | – | 30.3% | 88.4% | 48.4% | 80.6% | – | 97% | 106 | 112
10 | OC1(c2ccccc2F)c2ccccc2C2=NCCN21 (stereo not given) | 78.9% | – | 97.2% | 104% | 104% | 94.6% | 94.6% | 97.8% | 90.4% | 114% | – | 90.9% | 107% | 79.4% | 104% | 110% | 93.3% | 108 | 101
